Source: PubChem BioAssay (EPA / NIEHS)
Calls of active or inactive are those of the source. The calls were made as follows: active = hit-call score of the fitted dose curve at least 0.9, where 1 is the maximum; inactive = score below 0.9.

Tests used:
[1] = Tanguay_ZF_120hpf_DP24: Oregon State University Tanguay Lab 24 Hour Post-fertilization zebrafish Assay for Delayed Development (AID 2284390)
How it was run: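 Dechorionated 5D wild-type zebrafish embryos exposed statically from 6 hpf, one per well, 0.64% DMSO final, 28 C, sealed and dark. Developmental progression scored at 24 hpf by brightfield as binary present/absent; dead embryos excluded.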

[2] = Tanguay_ZF_120hpf_CRAN: Oregon State University Tanguay Lab 120 Hour Post-fertilization zebrafish Assay for Craniofacial Malformation (AID 2284397)
How it was run: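 Dechorionated Tropical 5D wild-type zebrafish embryos, one per well, were statically exposed from 6 to 120 hpf at 28C in 0.64% DMSO, with 5uM trimethyltin chloride as positive control. Craniofacial malformation was scored present/absent by brightfield microscopy, relative to DMSO.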

[3] = Tanguay_ZF_120hpf_AXIS: Oregon State University Tanguay Lab 120 Hour Post-fertilization zebrafish Assay for Axial Malformation (AID 2284398)
How it was run: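 Dechorionated 5D wild-type zebrafish embryos exposed statically, one per well, from 6 to 120 hpf at 28C, 0.64% DMSO. Axial malformation scored as present/absent by brightfield microscopy at 120 hpf; dead embryos not scored.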

[4] = Tanguay_ZF_120hpf_MORT: Oregon State University Tanguay Lab 120 Hour Post-fertilization zebrafish Assay for Mortality (AID 2284399)
How it was run: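 Dechorionated wild-type Tropical 5D zebrafish embryos, one per well from 6 hpf, static exposure to 120 hpf at 28C in sealed dark plates, 0.64% DMSO final. Mortality scored as binary by brightfield at 24 and 120 hpf.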

[5] = Tanguay_ZF_120hpf_EDEM: Oregon State University Tanguay Lab 120 Hour Post-fertilization zebrafish Assay for Edema Malformation (AID 2284400)
How it was run: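 Dechorionated Tropical 5D wild-type embryos, one per well, statically exposed from 6 to 120 hpf at 28C in 0.64% DMSO. Edema scored present/absent by brightfield microscopy at 120 hpf; dead embryos not scored; fit versus DMSO.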

[6] = Tanguay_ZF_120hpf_BRN: Oregon State University Tanguay Lab 120 Hour Post-fertilization zebrafish Assay for Brain Region Malformation (AID 2284402)
How it was run: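 Dechorionated wild-type Tropical 5D zebrafish embryos exposed statically from 6 to 120 hpf at 28C, one per well, 0.64% DMSO final. Brain malformation scored at 120 hpf by brightfield as present/absent; dead embryos not scored.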

[7] = Tanguay_ZF_120hpf_TCHR: Oregon State University Tanguay Lab 120 Hour Post-fertilization zebrafish Assay for Touch Responsive (AID 2284403)
How it was run: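 Dechorionated Tropical 5D wild-type zebrafish embryos, one per well from 6 hpf, were statically exposed to 120 hpf at 28 °C (0.64% DMSO). Touch response was scored present/absent at 120 hpf and not scored in dead larvae.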

[8] = Tanguay_ZF_120hpf_ANY: Oregon State University Tanguay Lab 120 Hour Post-fertilization zebrafish Assay for Any Mortality and Malformation (AID 2284404)
How it was run: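 Dechorionated Tropical 5D wild-type embryos, one per well from 6 hpf, static exposure in sealed, dark plates at 28C until 120 hpf, 0.64% DMSO final. Brightfield scoring of mortality and malformations as binary presence/absence, pooling 13 morphology endpoints.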

[9] = CCTE_Padilla_ZF_Score.Craniofacial: CCTE's 144 Hour Post-fertilization zebrafish Assay Score for Craniofacial Malformation, Padilla Lab (AID 2284405)
How it was run: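 Wild-type zebrafish embryos (with chorions), one per well in 10% Hanks', were dosed at 6–8 hpf in sealed plates and kept at 26C. They were rinsed at 5 dpf. At 6 dpf two blinded assessors scored craniofacial malformations by brightfield stereomicroscopy.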

[10] = CCTE_Padilla_ZF_Score.Edema: CCTE's 144 Hour Post-fertilization zebrafish Assay Score for Edema Malformation, Padilla Lab (AID 2284406)
How it was run: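 Wild-type zebrafish embryos, one per well in Hanks' solution, dosed at 6-8 hpf, sealed and reared at 26C on a 14:10 h cycle; rinsed on 5 dpf. At 6 dpf, blinded assessors scored edema by stereomicroscopy.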

[11] = CCTE_Padilla_ZF_Score.Spine: CCTE's 144 Hour Post-fertilization zebrafish Assay Score for Spine Malformation, Padilla Lab (AID 2284407)
How it was run: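 Wild-type zebrafish embryos, one per well in Hanks' solution, dosed at 6–8 hpf in sealed plates at 26C, 14:10 h light:dark; rinsed at 5 dpf. Two blinded assessors scored spinal defects by stereomicroscopy at 6 dpf; fitted versus DMSO.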

[12] = CCTE_Padilla_ZF_Score.Swim_bladder: CCTE's 144 Hour Post-fertilization zebrafish Assay Score for Swim Bladder Malformation, Padilla Lab (AID 2284408)
How it was run: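 Wild-type zebrafish embryos, one per well in 10% Hanks', dosed at 6–8 hpf, sealed, reared at 26C and rinsed at 5 dpf. Blinded assessors scored uninflated swim bladder by stereomicroscopy at 6 dpf, relative to DMSO.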

[13] = CCTE_Padilla_ZF_Score.Living: CCTE's 144 Hour Post-fertilization zebrafish Assay Score for Viability, Padilla Lab (AID 2284410);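 also: larval death at 6 dpf judged by absent heartbeat or coagulation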
How it was run: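 Wild-type zebrafish embryos were exposed singly from 6–8 hpf in sealed wells of Hanks' solution at 26C, then rinsed at 5 dpf. At 6 dpf, blinded assessors scored mortality (no heartbeat or coagulation) by stereomicroscopy, fitted against DMSO.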

[14] = CCTE_Padilla_ZF_Score.General: CCTE's 144 Hour Post-fertilization zebrafish Assay Score for General Malformation, Padilla Lab (AID 2284411)
How it was run: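 Wild-type zebrafish embryos were plated singly at 6-8 hpf in 10% Hanks' and exposed in sealed wells at 26C until rinsed on 5 dpf. At 6 dpf two blinded assessors scored mortality, hatching and malformations by stereomicroscopy; gain-of-signal versus DMSO.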

[15] = CCTE_Padilla_ZF_Score.Tail: CCTE's 144 Hour Post-fertilization zebrafish Assay Score for Tail Malformation, Padilla Lab (AID 2284414)
How it was run: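 Wild-type zebrafish embryos, one per well in 200 uL 10% Hanks', dosed at 6-8 hpf, sealed, and kept at 26 C on a 14:10 h light cycle. Chemical was rinsed out at 5 dpf. Blinded brightfield scoring of tail defects followed at 6 dpf.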

[16] = CCTE_Padilla_ZF_Score.Blood_pooling: CCTE's 144 Hour Post-fertilization zebrafish Assay Score for Blood Pooling, Padilla Lab (AID 2284415)
How it was run: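 Wild-type outbred zebrafish embryos, one per well in 10% Hanks', exposed from 6–8 hpf in sealed plates at 26C on 14:10 h light:dark, rinsed at 5 dpf. Blinded stereomicroscope scoring of blood pooling at 6 dpf; gain-of-signal versus DMSO.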

[17] = CCTE_Padilla_ZF_Score.Any: CCTE's 144 Hour Post-fertilization zebrafish Assay Score for Any Mortality or Malformation, Padilla Lab (AID 2284416)
How it was run: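 Wild-type zebrafish embryos with chorions, one per well in 10% Hanks' from 6–8 hpf, dosed in sealed plates at 26 C, 14:10 h light:dark; rinsed at 5 dpf; blinded scoring at 6 dpf for death or malformation, versus DMSO.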

[18] = CCTE_Padilla_ZF_Score.Position: CCTE's 144 Hour Post-fertilization zebrafish Assay Score for Position, Padilla Lab (AID 2284409)
How it was run: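 Wild-type zebrafish embryos (with chorions) exposed singly from 6–8 hpf in sealed wells of Hanks' solution at 26C, rinsed at 5 dpf. At 6 dpf, blinded assessors scored abnormal water-column position by brightfield stereomicroscopy, relative to DMSO.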

OCC(F)(F)C(F)(F)C(F)(F)C(F)(F)C(F)(F)C(F)F
outcome [1]: inactive | outcome [2]: inactive | outcome [3]: inactive | outcome [4]: inactive | outcome [5]: inactive | outcome [6]: inactive | outcome [7]: inactive | outcome [8]: inactive | outcome [9]: inactive | outcome [10]: inactive | outcome [11]: inactive | outcome [12]: inactive | outcome [13]: inactive | outcome [14]: inactive | outcome [15]: inactive | outcome [16]: inactive | outcome [17]: inactive

C=C(C)C(=O)OCCC(F)(F)C(F)(F)C(F)(F)C(F)(F)C(F)(C(F)(F)F)C(F)(F)F
outcome [1]: inactive | outcome [2]: inactive | outcome [3]: inactive | outcome [4]: inactive | outcome [5]: inactive | outcome [6]: inactive | outcome [7]: inactive | outcome [8]: inactive | outcome [9]: inactive | outcome [10]: inactive | outcome [11]: inactive | outcome [12]: inactive | outcome [18]: inactive | outcome [13]: inactive | outcome [14]: inactive | outcome [15]: inactive | outcome [16]: inactive | outcome [17]: inactive

C=C(C)C(=O)OCC(F)(F)C(F)(F)C(F)(F)C(F)(F)C(F)(F)C(F)(F)C(F)(F)F
outcome [1]: inactive | outcome [2]: inactive | outcome [3]: inactive | outcome [4]: inactive | outcome [5]: inactive | outcome [6]: inactive | outcome [7]: inactive | outcome [8]: inactive | outcome [9]: inactive | outcome [10]: inactive | outcome [11]: inactive | outcome [12]: inactive | outcome [13]: inactive | outcome [14]: inactive | outcome [15]: inactive | outcome [16]: inactive | outcome [17]: inactive

FC(F)(F)C(F)(F)C(F)(F)CI
outcome [1]: inactive | outcome [2]: inactive | outcome [3]: inactive | outcome [4]: inactive | outcome [5]: inactive | outcome [6]: inactive | outcome [7]: inactive | outcome [8]: inactive | outcome [9]: inactive | outcome [10]: inactive | outcome [11]: inactive | outcome [12]: inactive | outcome [13]: inactive | outcome [14]: inactive | outcome [15]: inactive | outcome [16]: inactive | outcome [17]: inactive

FC(F)(F)C(F)(F)C(F)(F)C(F)(F)C(F)(F)C(F)(F)C(F)(F)I
outcome [1]: inactive | outcome [2]: inactive | outcome [3]: inactive | outcome [4]: inactive | outcome [5]: inactive | outcome [6]: inactive | outcome [7]: inactive | outcome [8]: inactive | outcome [9]: inactive | AC50 [10]: 10.2 µM (active) | outcome [11]: inactive | AC50 [12]: 63.8 µM (active) | outcome [13]: inactive | AC50 [14]: 11.8 µM (active) | outcome [15]: inactive | outcome [16]: inactive | AC50 [17]: 12.4 µM (active)

OCC(F)(F)C(F)(F)C(F)(F)F
outcome [1]: inactive | outcome [2]: inactive | outcome [3]: inactive | outcome [4]: inactive | outcome [5]: inactive | outcome [6]: inactive | outcome [7]: inactive | outcome [8]: inactive | outcome [9]: inactive | outcome [10]: inactive | outcome [11]: inactive | outcome [12]: inactive | outcome [18]: inactive | outcome [13]: inactive | outcome [14]: inactive | outcome [15]: inactive | outcome [16]: inactive | outcome [17]: inactive

O=C(O)C(F)(F)C(F)(F)C(F)(F)F
outcome [1]: inactive | outcome [2]: inactive | outcome [3]: inactive | outcome [4]: inactive | outcome [5]: inactive | outcome [6]: inactive | outcome [7]: inactive | outcome [8]: inactive | outcome [9]: inactive | outcome [10]: inactive | outcome [11]: inactive | outcome [12]: inactive | outcome [18]: inactive | outcome [13]: inactive | outcome [14]: inactive | outcome [15]: inactive | outcome [16]: inactive | outcome [17]: inactive

FC(F)(F)C(F)(F)C(F)(F)C(F)(F)C(F)(F)C(F)(F)CCS
outcome [18]: inactive
